From the supplement of paper PMC8726507

Each molecule was assayed on Plasmodium falciparum NF54-HGL (transmission to Anopheles stephensi) (assay: percentage of barcode signal found in uninfected mosquitoes (transmission-blocking activity); higher = stronger blocking of transmission to mosquito, active = 80 or more). Conditions: 10 µM; gametocyte preincubation time 24 h; readout time post-feed 8 days.
Description: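 The mixture was fed to Anopheles stephensi in 96-well plates as blood meals tagged with DNA-barcoded Asaia bacteria. Eight days later, mosquitoes were classed infected or uninfected by luminescence (mean + 5 SD of unfed controls). Barcodes were quantified by Luminex MagPlex-TAG in the pooled uninfected and infected Asaia cultures, background-corrected, and the score is % of barcode signal in uninfected mosquitoes = 100*Iu/(Iu+Ii).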

SMILES	percentage of barcode signal found in uninfected mosquitoes
CC(C)(C)C(O)C(Oc1ccc(-c2ccccc2)cc1)n1cncn1 (centres undefined)	-1.02% (inactive)
CO/C=C(/C(=O)OC)c1ccccc1Oc1cc(Oc2ccccc2C#N)ncn1	69.5% (inactive)
Nc1c2c(nc3sc4c(c13)CCCC4)CCCC2	42% (inactive)
CC1(C)OB(O)c2ccc(C3=NOC(c4cc(Cl)c(F)c(Cl)c4)(C(F)(F)F)C3)cc21 (centres undefined)	-4.84% (inactive)
Cc1nn(Cc2ccccc2)c(Cl)c1C(=O)NC1CCCCCC1	2.01% (inactive)
CC1COC(Cn2cncn2)(c2ccc(Oc3ccc(Cl)cc3)cc2Cl)O1 (centres undefined)	19.1% (inactive)
Cc1cc(C2=NOC(c3cc(Cl)c(F)c(Cl)c3)(C(F)(F)F)C2)ccc1C(=O)NCc1ccc2c(c1)C(C)(C)OB2O (centres undefined)	43.3% (inactive)
CCc1nn(C)c(C(=O)NCc2ccc(Oc3ccc(C)cc3)cc2)c1Cl	25.8% (inactive)

Same assay, conditions: 20 µM; gametocyte preincubation time 24 h; readout time post-feed 8 days

SMILES	percentage of barcode signal found in uninfected mosquitoes
CO/N=C(\C(=O)OC)c1ccccc1CO/N=C(\C)c1cccc(C(F)(F)F)c1	83.6% (active)
Cc1cccc(C(=O)Nc2ccnc(N(C)C3CCN(CC(C)C)CC3)c2)c1	46.4% (inactive)
CO[C@@H]1CN(c2ccc(C#CC3(O)CN4CCC3CC4)c(Cc3ccccc3)n2)C[C@H]1O (some centres undefined)	43% (inactive)
Cc1nn(C)c(C)c1NS(=O)(=O)c1c(Cl)cc(-c2ccnc(N3CCNCC3)c2)cc1Cl	48.9% (inactive)
O=C1O[C@@H](CO)CN1c1cc(F)c(C2=CCN(Cc3ccccc3)CC2)c(F)c1	0.248% (inactive)
O=C1O[C@@H](COc2ccon2)CN1c1cc(F)c(C2=CCN(Cc3ccccc3)CC2)c(F)c1	29.7% (inactive)
